# The panel holds about 79,000 compounds, 15% with a hit somewhere; the sample as a whole holds those more often. Unmarked numbers belong to inactive results. Activity calls are given as the source filed them. No stated cut-off is given here; in the data, active means growth inhibition above about 70%; inactive means the rest.
# Assays:
# [1] = NCI Yeast Anticancer Drug Screen. Data for the rad50 strain (AID 155);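 further: 0% = growth of vehicle-only cultures of the same strain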; conditions: S. cerevisiae rad50 strain growth inhibition, hits give high values
# Outline: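 Inhibition values express reduced yeast growth in compound-treated cultures relative to vehicle-treated controls.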
# [2] = NCI Yeast Anticancer Drug Screen. Data for the mec2-1 strain (AID 157); conditions: S. cerevisiae mec2-1 strain, hits give high values
# Outline: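 Test agents were screened against the mec2-1 yeast strain, with defined DNA repair or cell cycle alteration. Growth was scored as inhibition against vehicle-only controls.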
# [3] = NCI Yeast Anticancer Drug Screen. Data for the sgs1 mgt1 strain (AID 161);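 further: 0% = growth of cultures given vehicle only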; conditions: S. cerevisiae sgs1 mgt1 strain, hits give high values
# Outline: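 Test agents were incubated with a DNA-repair-mutant yeast strain. Growth was then read and compared against vehicle-treated controls.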
# [4] = NCI Yeast Anticancer Drug Screen. Data for the cln2 rad14 strain (AID 165);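 further: 0% = growth equal to vehicle treated cultures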; conditions: S. cerevisiae cln2 rad14 strain, hits give high values
# Outline: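 Growth of compound-exposed yeast (cln2 rad14 genotype) measured and expressed as inhibition relative to vehicle.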
# [5] = NCI Yeast Anticancer Drug Screen. Data for the bub3 strain (AID 167); conditions: S. cerevisiae bub3 mutant strain, hits give high values
# Outline: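 Steps: expose the mutant yeast strain to compound; grow alongside vehicle-treated cultures; measure growth; express inhibition against the vehicle cultures.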
# [6] = NCI Yeast Anticancer Drug Screen. Data for the mlh1 rad18 strain (AID 175); conditions: S. cerevisiae mlh1 rad18 strain growth inhibition, hits give high values
# Outline: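 In this whole-cell yeast screen, a strain with altered DNA damage repair is challenged with compound, and its growth is measured against matched vehicle-treated controls.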
# [7] = at 5.0 µM (retest, dose inferred, filed as 0.5)
# [8] = at 50.0 µM (retest, dose inferred, filed as 5.0)
Compound,"growth inhibition [1, 7]","growth inhibition [1, 8]",growth inhibition ([1]; at 50.0 µM),"growth inhibition [2, 7]","growth inhibition [2, 8]",growth inhibition ([2]; at 50.0 µM),"growth inhibition [3, 7]","growth inhibition [3, 8]",growth inhibition ([3]; at 50.0 µM),"growth inhibition [4, 7]","growth inhibition [4, 8]",growth inhibition ([4]; at 50.0 µM),"growth inhibition [5, 7]","growth inhibition [5, 8]",growth inhibition ([5]; at 50.0 µM),"growth inhibition [6, 7]","growth inhibition [6, 8]",growth inhibition ([6]; at 50.0 µM)
COC(=O)C1=CCC[C@H]2C1(C)CCC(C)C21CC(c2ccoc2)OC1=O (stereo not given in full),-8%,75% (active),50.5%,8%,85% (active),55.6%,10%,90% (active),72.2% (active),-16%,14%,28.9%,-8%,83% (active),67.2%,10%,87% (active),76.2% (active)
CCOC(=O)C(/C=N\C(=S)Nc1ccc(Cl)c(Cl)c1)=C(/O)c1ccccc1,2%,58%,83.3% (active),-3%,45%,69%,11%,38%,75.5% (active),-8%,45%,78.6% (active),12%,35%,78.4% (active),-9%,49%,81.2% (active)
CC(=O)N1CC(C)CC2OC3(CCC4C5CCC6CC(O)CCC6(C)C5C(=O)C4C3C)C(C)C21 (stereo not given),10%,98% (active),91.6% (active),1%,98% (active),93.7% (active),19%,97% (active),92.6% (active),26%,98% (active),92.5% (active),14%,98% (active),92.2% (active),-20%,98% (active),91.8% (active)
CN(C)C(=S)/N=c1\ssc(=S)n1C,2%,0%,86.7% (active),2%,4%,27.4%,2%,-1%,90.7% (active),1%,4%,72.1% (active),-1%,-1%,87.8% (active),0%,6%,84.8% (active)
[Cl][Pt+2][Cl].[NH-]CC1(C[NH-])CCCC1,28%,40%,0.2%,14%,19%,0.9%,26%,39%,-26.1%,7%,30%,-3.1%,19%,34%,-19.2%,26%,72% (active),-30%
Cc1cc(NC(=S)SC(C)C)ccc1Br,5%,99% (active),99.5% (active),0%,100% (active),99.7% (active),2%,99% (active),71.8% (active),-19%,99% (active),98.9% (active),7%,99% (active),99.5% (active),-3%,99% (active),99.3% (active)
C=C1C(=O)C23CC[C@H]4C(C)(CCC[C@]4(C)C(=O)O)[C@@H]2CCC1C3 (stereo not given in full),94% (active),99% (active),90.5% (active),96% (active),99% (active),93.7% (active),93% (active),99% (active),93% (active),72% (active),99% (active),88.3% (active),95% (active),99% (active),92% (active),97% (active),99% (active),92.7% (active)
O=C1C2C3C=CC(C3)C2C(=O)C2C3C=CC(C3)C12 (stereo not given),70% (active),96% (active),98.6% (active),58%,98% (active),99.3% (active),65%,99% (active),99% (active),23%,95% (active),88% (active),53%,96% (active),98.9% (active),60%,98% (active),99.2% (active)
CC1=C2CCC3C(CCC4(C)C(C(C)CCCC(C)C)CCC34)C2(C)CCC1=O (stereo not given),-11%,-2%,41%,1%,-2%,4.25%,4%,-1%,16.4%,6%,3%,18.4%,1%,5%,4.1%,17%,9%,10.9%
CSC(=S)/C(=C/Nc1ncccn1)c1ccccc1,5%,97% (active),94.8% (active),3%,99% (active),93.5% (active),-3%,94% (active),79% (active),1%,62%,95% (active),-3%,94% (active),91.8% (active),7%,97% (active),94.5% (active)
